Test results reported in PubChem BioAssay.
Active and inactive are the calls of the source.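 How the source made its calls, unless noted: active means visual image review flags a hit and inhibition of aggregation exceeds 20%; inconclusive means visual hit but inhibition at or below 20%; inactive means no hit on visual image review.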

Experiments:
[1] = inhibitors of TNFa-induced NFkB p65 translocation, primary screen, imaging, HUVEC, MLSMR starter and 10KST1 sets (AID 438;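 active means inhibition above 20% together with a positive visual image hit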;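 further: compound added about 3h40 before a 20 min TNFalpha stimulation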;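 on inhibition: signal is the nuclear over cytoplasmic p65 intensity ratio per well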); details: HUVEC TNFa-induced p65 nuclear translocation; cell count: measured here: nuclei count (cytotoxicity indicator), at 2.08 µM; inhibition: at 2 µM, stronger effect = higher value, 0% TNFa-plus-vehicle, 100% no-TNFa wells
[2] = inhibitors of mutant huntingtin aggregation, primary screen, imaging, exon1htt(103Q)mCFP cells, high-content imaging (AID 483); details: exon1htt(103Q)mCFP cell line, aggregate imaging, at 2 µM; inhibition of aggregation: stronger effect = higher value; nuclei count: measured here: cell count, toxicity;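 further: compound exposure lasted 3 days before fixation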;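 on nuclei count: percent of the per-plate median nuclei count of sample wells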
[3] = inhibitors of E-selectin induction by TNFa, primary screen, imaging, HUVEC, immunofluorescence, MLSMR starter and 10KST1 sets (AID 487;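 active means visually confirmed hit in the image check and inhibition above 20%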;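 on inhibition: signal is fraction of cell area covered by stained E-selectin grains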;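 on nuclei count: 100% = median nuclei count of all wells on the same plate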); details: HUVEC TNFalpha-induced E-selectin immunofluorescence imaging, at 2 µM; inhibition: stronger effect = higher value; nuclei count: measured here: cell number, toxicity
[4] = target: Voltage-gated potassium channel subunit beta-2 (Rattus norvegicus) (UniProt P62483); assay: KvBeta enzyme negative modulators, primary screen, biochemical, NADPH fluorescence (AID 622;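 active means fluorescence slope higher than the sample average by over 3 SD, cut at about -0.22 in these data, passing the limit was not always enough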;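 further: slope of raw intensity against log time taken from 70 to 1610 s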); details: recombinant KvBeta, 4-cyanobenzaldehyde reduction, at 10 µM, stronger effect = higher value
[5] = target: Voltage-gated potassium channel subunit beta-2 (Rattus norvegicus) (UniProt P62483); assay: KvBeta positive modulators, primary screen, biochemical, NADPH fluorescence (AID 623;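 active means NADPH fluorescence slope more negative than the mean of all samples by about 3 SD, 99.7% confidence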;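 further: fluorescence intensity change per second fitted from 20 to 320 s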); details: Recombinant KvBeta, NADPH fluorescence decrease slope, 10 min; at 10 µM; stronger effect = lower value
[6] = target: Alpha-2C adrenergic receptor (Homo sapiens) (UniProt P18825); assay: modulators of alpha2C/GIRK thallium flux, primary screen, cell-based, HEK293 alpha2C/GIRK1/2 (AID 624;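 active means fluorescence slope after compound addition differing from the mean of all screened samples at 99.7% confidence, in either direction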;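 further: slope of fluorescence ratio to pre-addition baseline per second over 15 to 24 s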); details: thallium flux BTC fluorescence, at 10 µM, actives lie on both sides
[7] = inhibitors of Sendai virus-induced IRF3 signaling, primary screen, TLR/RLR signaling modifier project, cell-based, Sendai virus stimulus, luciferase, 10K MLSCN set (AID 602276;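 active means inhibition at or above 50% at 10 µM; inactive means inhibition below 50%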;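 further: firefly luciferase from ISG56 promoter only with Renilla not read in this screen; 0% = Sendai virus plus DMSO and 100% = medium plus DMSO without virus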); details: HEK293 RL24 IRF3 luciferase reporter, at 10 µM, stronger effect = higher value
[8] = inhibitors of poly I:C-induced TLR3 signaling, primary screen, cell-based, poly I:C stimulus, luciferase, 10K MLSCN set (AID 602277;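 active means inhibition of the reporter signal at or above 50%; inactive means inhibition below 50%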); details: HEK293-TLR3 RL24 IRF3 luciferase reporter, at 10 µM, stronger effect = higher value

Chain of Alpha-2C adrenergic receptor (Homo sapiens) (P18825 whole entry, looked up): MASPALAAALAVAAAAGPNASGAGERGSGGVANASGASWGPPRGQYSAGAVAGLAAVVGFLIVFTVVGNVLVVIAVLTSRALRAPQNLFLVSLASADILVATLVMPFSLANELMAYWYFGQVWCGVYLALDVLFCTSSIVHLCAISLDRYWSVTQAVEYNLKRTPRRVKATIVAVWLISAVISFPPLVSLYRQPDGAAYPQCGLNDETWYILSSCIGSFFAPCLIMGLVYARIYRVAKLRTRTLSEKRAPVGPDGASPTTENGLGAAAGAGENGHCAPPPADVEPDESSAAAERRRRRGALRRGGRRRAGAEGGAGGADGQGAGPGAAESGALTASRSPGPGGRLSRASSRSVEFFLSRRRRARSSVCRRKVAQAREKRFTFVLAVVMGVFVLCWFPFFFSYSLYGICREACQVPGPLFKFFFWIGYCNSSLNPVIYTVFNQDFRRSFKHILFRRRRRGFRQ
Chain of Voltage-gated potassium channel subunit beta-2 (Rattus norvegicus) (P62483 whole entry, looked up): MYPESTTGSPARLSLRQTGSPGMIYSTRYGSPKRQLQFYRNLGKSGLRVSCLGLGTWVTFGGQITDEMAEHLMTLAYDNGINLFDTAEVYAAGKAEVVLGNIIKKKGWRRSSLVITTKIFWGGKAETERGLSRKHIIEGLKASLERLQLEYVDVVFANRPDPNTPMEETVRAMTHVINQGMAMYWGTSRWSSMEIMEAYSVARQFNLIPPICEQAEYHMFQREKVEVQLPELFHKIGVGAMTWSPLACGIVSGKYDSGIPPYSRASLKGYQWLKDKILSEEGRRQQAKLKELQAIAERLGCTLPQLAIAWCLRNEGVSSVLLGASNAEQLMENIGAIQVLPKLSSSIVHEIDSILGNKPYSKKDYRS

Compound | cell count [1] | inhibition [1] | inhibition of aggregation [2] | nuclei count [2] [%] | inhibition [3] | nuclei count [3] [%] | fluorescence slope [4] | NADPH fluorescence slope [5] | slope [6] | inhibition [7] | inhibition [8]
O=c1cnnc(NCc2ccccc2)[nH]1 | 696 | -11.2% (inactive) | 9.3% (inactive) | 99.5 | -32.9% (inactive) | 105 | -0.418 (inactive) | -2.6e-05 (inactive) | 0.00324 (inactive) | 1.13% (inactive) | 8.35% (inactive)
CCOC(=O)c1cc2c(=O)n3ccccc3nc2n(CC(C)C)c1=NC(=O)c1ccco1 | 659 | -13.4% (inactive) | 6.2% (inactive) | 96.7 | -49.4% (inactive) | 112 | -0.532 (inactive) | -5.6e-06 (inactive) | 0.00344 (inactive) | 2.77% (inactive) | 20.4% (inactive)
CCCOc1ccccc1NC(=O)c1c(-c2ccccc2)noc1C | 800 | 4.6% (inactive) | 8.8% (inactive) | 111 | -43.4% (inactive) | 112 | -0.584 (inactive) | -1.4e-05 (inactive) | 0.00575 (inactive) | 10.6% (inactive) | 25.8% (inactive)
COc1ccc(N2CCN(CCCNC(=O)C3(S(=O)(=O)c4ccc(Cl)cc4)CC3)CC2)cc1 | 447 | -6.2% (inactive) | 8.8% (inactive) | 101 | -86% (inactive) | 115 | -0.565 (inactive) | 1.2e-05 (inactive) | 0.00533 (inactive) | -9.9% (inactive) | -1.93% (inactive)
COc1ccc(NC(=O)CN(c2cc(C)cc(C)c2)S(=O)(=O)c2c(C)noc2C)cc1OC | 753 | -1.7% (inactive) | -15.7% (inactive) | 116 | -8.7% (inactive) | 117 | -0.551 (inactive) | -2.2e-05 (inactive) | 0.00583 (inactive) | 15.1% (inactive) | 38% (inactive)
COc1ccc(CCNC(=O)c2cc3sc(Cl)cc3n2C)cc1OC | 611 | 4.1% (inactive) | -8.1% (inactive) | 99.5 | 2.3% (inactive) | 89 | -0.626 (inactive) | -4e-05 (inactive) | 0.00715 (inactive) | -15.3% (inactive) | -18.8% (inactive)
Cc1cccc(CC2CC(=O)N(c3ccccc3)C2=O)c1 (centres undefined) | 203 | -2.9% (inactive) | -15.1% (inactive) | 84.5 | 11.6% (inactive) | 102 | -0.554 (inactive) | -2.2e-05 (inactive) | 0.00674 (inactive) | -16.2% (inactive) | -11.2% (inactive)
CC(CC(=O)NC1CCSC1=O)c1ccccc1 (centres undefined) | 396 | -4.2% (inactive) | 8.2% (inactive) | 102 | -43.3% (inactive) | 124 | -0.452 (inactive) | 3.8e-05 (inactive) | 0.00567 (inactive) | -7.84% (inactive) | 17% (inactive)
COc1ccc(-c2cc(C(F)(F)F)n3nc(C(=O)N4CCOCC4)nc3n2)cc1 | 620 | 11.1% (inactive) | -19.6% (inactive) | 103 | 41.9% (inactive) | 102 | -0.172 (inactive) | -5.6e-05 (inactive) | 0.00494 (inactive) | 10.8% (inactive) | 15.3% (inactive)
CCSCCNC(=O)c1cc(-n2cnnc2)ccc1Cl | 685 | 1.3% (inactive) | -2.3% (inactive) | 97.1 | 24.9% (inactive) | 89.9 | -0.633 (inactive) | -9.8e-06 (inactive) | 0.0037 (inactive) | 16.3% (inactive) | 20.3% (inactive)
Cc1cc(C)c(NC(=O)C2CSCCS2)c(C)c1 (centres undefined) | 484 | 4.7% (inactive) | 23.2% (inactive) | 96 | -55.7% (inactive) | 111 | -0.392 (inactive) | -6.2e-05 (inactive) | 0.00428 (inactive) | -3.4% (inactive) | -35.7% (inactive)
Cc1cc(N=Cc2cc(Br)ccc2O)no1 | 330 | -6.7% (inactive) | -17.3% (inactive) | 106 | -147% (inactive) | 121 | -0.311 (inactive) | -3.4e-05 (inactive) | 0.00663 (inactive) | 15.6% (inactive) | 15.7% (inactive)
Cc1cccn2c(=O)c3cc(C(=O)NC4CCCC4)c(=N)n(C4CCCC4)c3nc12 | 786 | 2.4% (inactive) | -58% (inactive) | 107 | -189% (inactive) | 126 | -0.0946 (inactive) | -1.1e-05 (inactive) | 0.00161 (inactive) | 17.5% (inactive) | 32.7% (inactive)
CCCOc1ccc(OCCSc2ncccn2)cc1 | 811 | -13% (inactive) | 24.7% (inactive) | 108 | -93.3% (inactive) | 108 | -0.454 (inactive) | 2.1e-05 (inactive) | 0.0061 (inactive) | -39.4% (inactive) | -92% (inactive)
